These results are taken from ChEMBL document CHEMBL1961873, “Compounds: GSK PKIS; Assays: Nanosyn kinase panel” (2012).

Test [1] addresses RAF proto-oncogene serine/threonine-protein kinase (Homo sapiens) (UniProt P04049). To be noted: at 1 µM.
Test [2] addresses T1, Interleukin-1 receptor-associated kinase 4 (Homo sapiens) (UniProt Q9NWZ3).
T1 sequence (whole entry): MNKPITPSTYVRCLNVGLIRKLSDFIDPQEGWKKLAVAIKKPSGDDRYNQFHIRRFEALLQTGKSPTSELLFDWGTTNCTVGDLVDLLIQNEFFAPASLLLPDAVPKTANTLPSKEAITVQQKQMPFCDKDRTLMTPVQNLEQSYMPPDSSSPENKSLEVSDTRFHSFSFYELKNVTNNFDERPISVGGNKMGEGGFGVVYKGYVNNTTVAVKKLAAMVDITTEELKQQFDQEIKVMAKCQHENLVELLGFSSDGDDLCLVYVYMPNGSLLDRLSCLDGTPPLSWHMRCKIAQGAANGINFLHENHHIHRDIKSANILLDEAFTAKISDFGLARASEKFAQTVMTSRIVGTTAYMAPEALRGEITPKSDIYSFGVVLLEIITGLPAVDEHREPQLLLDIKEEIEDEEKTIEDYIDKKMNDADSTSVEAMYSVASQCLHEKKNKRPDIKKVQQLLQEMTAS
To be noted: at 0.1 µM.

The target in test [3] is T1, Interleukin-1 receptor-associated kinase 4 (Homo sapiens). To be noted: at 1 µM.
For test [4], the target named is Leucine-rich repeat serine/threonine-protein kinase 2 (Homo sapiens) (UniProt Q5S007). To be noted: at 0.1 µM.
Test [5] has the same target. To be noted: at 1 µM.
In test [6] the test system is Leucine-rich repeat serine/threonine-protein kinase 2 (Homo sapiens), Q5S007 [G2019S]. The note with it: at 0.1 µM.
The test system is the same in test [7]. The note with it: at 1 µM.

RAF proto-oncogene serine/threonine-protein kinase (Homo sapiens), sequence (P04049 whole entry): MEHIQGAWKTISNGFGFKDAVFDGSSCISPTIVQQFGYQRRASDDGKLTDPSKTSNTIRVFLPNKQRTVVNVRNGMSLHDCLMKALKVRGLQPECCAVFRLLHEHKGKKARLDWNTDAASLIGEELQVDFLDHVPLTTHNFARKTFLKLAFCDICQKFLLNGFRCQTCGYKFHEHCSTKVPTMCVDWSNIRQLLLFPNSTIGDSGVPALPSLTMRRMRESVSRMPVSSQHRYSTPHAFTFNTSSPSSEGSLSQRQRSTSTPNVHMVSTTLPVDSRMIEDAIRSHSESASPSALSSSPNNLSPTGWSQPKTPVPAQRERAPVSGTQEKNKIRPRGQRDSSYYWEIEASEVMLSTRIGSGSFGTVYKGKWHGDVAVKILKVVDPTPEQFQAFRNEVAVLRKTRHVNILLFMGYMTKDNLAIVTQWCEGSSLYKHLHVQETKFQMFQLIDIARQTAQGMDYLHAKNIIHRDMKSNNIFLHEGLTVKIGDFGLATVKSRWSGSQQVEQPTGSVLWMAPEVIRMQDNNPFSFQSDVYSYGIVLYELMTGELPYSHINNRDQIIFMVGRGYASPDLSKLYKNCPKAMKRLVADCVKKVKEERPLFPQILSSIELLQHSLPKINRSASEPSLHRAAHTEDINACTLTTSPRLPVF
Leucine-rich repeat serine/threonine-protein kinase 2 (Homo sapiens), sequence (Q5S007 whole entry): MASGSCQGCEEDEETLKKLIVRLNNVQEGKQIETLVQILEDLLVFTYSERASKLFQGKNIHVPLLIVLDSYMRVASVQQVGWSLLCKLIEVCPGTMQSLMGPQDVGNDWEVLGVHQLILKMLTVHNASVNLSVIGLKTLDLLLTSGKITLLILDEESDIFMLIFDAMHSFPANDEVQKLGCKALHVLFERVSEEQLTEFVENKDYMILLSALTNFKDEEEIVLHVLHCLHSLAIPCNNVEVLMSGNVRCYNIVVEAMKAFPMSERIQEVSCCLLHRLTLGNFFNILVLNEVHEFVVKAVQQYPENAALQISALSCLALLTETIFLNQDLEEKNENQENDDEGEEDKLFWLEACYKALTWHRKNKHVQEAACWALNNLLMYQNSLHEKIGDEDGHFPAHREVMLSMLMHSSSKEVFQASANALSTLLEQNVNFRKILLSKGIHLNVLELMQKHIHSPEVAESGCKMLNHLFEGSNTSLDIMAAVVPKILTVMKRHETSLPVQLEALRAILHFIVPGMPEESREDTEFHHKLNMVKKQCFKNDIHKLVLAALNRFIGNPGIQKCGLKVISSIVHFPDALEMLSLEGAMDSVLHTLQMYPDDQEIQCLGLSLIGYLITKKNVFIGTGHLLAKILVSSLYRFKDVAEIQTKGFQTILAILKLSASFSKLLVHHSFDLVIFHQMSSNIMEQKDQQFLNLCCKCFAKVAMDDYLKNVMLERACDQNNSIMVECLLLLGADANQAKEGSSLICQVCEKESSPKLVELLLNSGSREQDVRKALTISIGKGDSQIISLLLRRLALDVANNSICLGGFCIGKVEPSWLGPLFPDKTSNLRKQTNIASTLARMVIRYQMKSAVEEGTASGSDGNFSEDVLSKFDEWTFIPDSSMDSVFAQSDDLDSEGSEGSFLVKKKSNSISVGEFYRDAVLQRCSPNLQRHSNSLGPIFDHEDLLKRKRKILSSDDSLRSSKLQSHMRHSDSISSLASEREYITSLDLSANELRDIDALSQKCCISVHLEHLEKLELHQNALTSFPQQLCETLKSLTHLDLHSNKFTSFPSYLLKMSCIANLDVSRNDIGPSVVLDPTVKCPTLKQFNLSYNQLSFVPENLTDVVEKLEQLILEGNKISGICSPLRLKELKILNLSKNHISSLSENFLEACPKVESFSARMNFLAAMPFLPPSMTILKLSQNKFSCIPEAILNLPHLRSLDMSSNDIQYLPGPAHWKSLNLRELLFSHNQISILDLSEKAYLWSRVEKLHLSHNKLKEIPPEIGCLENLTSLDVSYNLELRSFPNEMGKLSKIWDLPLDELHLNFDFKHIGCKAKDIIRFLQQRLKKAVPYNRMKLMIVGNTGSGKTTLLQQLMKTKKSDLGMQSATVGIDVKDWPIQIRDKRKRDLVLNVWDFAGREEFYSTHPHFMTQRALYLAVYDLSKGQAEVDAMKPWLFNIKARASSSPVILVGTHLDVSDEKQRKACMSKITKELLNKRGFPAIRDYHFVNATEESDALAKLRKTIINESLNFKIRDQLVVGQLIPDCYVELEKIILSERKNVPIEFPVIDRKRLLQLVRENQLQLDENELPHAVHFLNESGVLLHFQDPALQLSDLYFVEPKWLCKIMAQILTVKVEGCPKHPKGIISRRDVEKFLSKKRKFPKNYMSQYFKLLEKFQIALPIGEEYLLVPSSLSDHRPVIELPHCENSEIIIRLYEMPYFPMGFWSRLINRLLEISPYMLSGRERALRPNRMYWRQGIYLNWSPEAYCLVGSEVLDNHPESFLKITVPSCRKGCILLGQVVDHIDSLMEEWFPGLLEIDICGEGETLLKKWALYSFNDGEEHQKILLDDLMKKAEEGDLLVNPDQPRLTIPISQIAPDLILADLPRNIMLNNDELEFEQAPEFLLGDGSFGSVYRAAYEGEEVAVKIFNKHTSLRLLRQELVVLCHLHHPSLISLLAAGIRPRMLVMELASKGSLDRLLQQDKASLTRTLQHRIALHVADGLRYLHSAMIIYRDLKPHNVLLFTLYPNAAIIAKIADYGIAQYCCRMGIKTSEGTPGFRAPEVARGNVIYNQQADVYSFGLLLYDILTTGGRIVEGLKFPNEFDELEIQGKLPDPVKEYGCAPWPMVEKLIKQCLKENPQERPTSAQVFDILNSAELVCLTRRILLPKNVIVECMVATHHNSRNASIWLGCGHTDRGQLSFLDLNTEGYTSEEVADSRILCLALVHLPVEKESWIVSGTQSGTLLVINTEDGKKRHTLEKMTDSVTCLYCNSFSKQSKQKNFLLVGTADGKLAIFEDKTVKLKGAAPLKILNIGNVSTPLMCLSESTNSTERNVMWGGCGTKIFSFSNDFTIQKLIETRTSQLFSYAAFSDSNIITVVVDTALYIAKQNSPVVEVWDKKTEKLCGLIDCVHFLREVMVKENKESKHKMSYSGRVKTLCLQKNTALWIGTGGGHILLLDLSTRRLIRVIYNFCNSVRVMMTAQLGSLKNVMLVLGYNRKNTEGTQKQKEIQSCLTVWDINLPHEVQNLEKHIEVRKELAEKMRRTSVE
Leucine-rich repeat serine/threonine-protein kinase 2 (Homo sapiens), Q5S007 [G2019S], sequence (Q5S007 whole entry G2019S): as the sequence (Q5S007 whole entry) above, with G2019S counted along it

As a reminder, the inhibition is the drop in the measured response relative to a control, in per cent. For `O=C1Nc2ccccc2/C1=C/Nc1ccc(-n2cncn2)cc1`, the inhibition came to 5.44% in test [1]; 2.2% in test [2]; 2.52% in test [3]; 4.2% in test [4]; 9.2% in test [5]; 6.6% in test [6]. The inhibition in test [7] came out at 23.9%.

In the case of `Clc1ccc(CNc2nccc(-c3cnn4ncccc34)n2)cc1`, the inhibition was -1.19% in test [1]; -1.73% in test [2]; 2.1% in test [3]; 1.21% in test [4]; 14% in test [5]; 1.24% in test [6]. Also, the inhibition in test [7] is 13%.

Take `c1ccc(Oc2ccc(Nc3ncc(-c4ccccc4)o3)cc2)cc1`: the inhibition is 1.5% in test [1]; 1.75% in test [2]; 0.97% in test [3]; 1.55% in test [4]; 3.95% in test [5]; 4.15% in test [6]. Also, the inhibition in test [7] came to 6.81%.

`O=C(Nc1n[nH]c2nc(-c3ccc(O)cc3)c(Br)cc12)C1CC1`: the inhibition in test [1] was 3.99%; in test [2], 3.81%; in test [3], 3.24%; in test [4], 5.19%; in test [5] it was 14.1%; in test [6], 6.34%. Besides, the inhibition in test [7] is 22.4%.

As for `COc1cc2ncn(-c3cc(OCc4ccccc4C(F)(F)F)c(C(C)=O)s3)c2cc1OC`, the inhibition was -1.56% in test [1]; 0.98% in test [2]; 1.4% in test [3]; 3.23% in test [4]; 6.15% in test [5]; 3.58% in test [6]. In test [7], the inhibition turned out to be 6.68%.

As to `COc1cccc(/C=N/Nc2ncnc3c2cnn3-c2cccc(OC)c2)c1`, the inhibition in test [1] was -1.82%; in test [2] it was 1.63%; in test [3], 2.48%; in test [4], -1.62%; in test [5], 0.55%; in test [6], 0.17%. Further, the inhibition in test [7] stood at 5.07%.

On to `Fc1ccc(-c2ncn(C3CCNCC3)c2-c2ccnc(Oc3ccc(Oc4ccccc4)cc3)n2)cc1`, for which the inhibition in test [1] was found to be 0.47%; in test [2] it was 1.5%; in test [3], 1.78%; in test [4], 0.62%; in test [5] it was 5.34%; in test [6] it was 5.08%. Besides, the inhibition in test [7] came out at 8.01%.

`NS(=O)(=O)c1ccc(Nc2cc(-c3ccc(O)c(F)c3)n[nH]2)cc1`: the inhibition was 0.94% in test [1]; 3.6% in test [2]; -1.08% in test [3]; 1.51% in test [4]; 13.2% in test [5]; 4.54% in test [6]. Further, the inhibition in test [7] is 29.7%.

Regarding `NC(=O)Cc1ccccc1Oc1nccc(-c2c(-c3ccc(F)cc3)ncn2C2CCNCC2)n1`, the inhibition in test [1] was -7.05%; in test [2], 3.72%; in test [3], 1.16%; in test [4], 6.61%; in test [5] it was 2.56%; in test [6] it was 6.11%. Further, the inhibition in test [7] was 8.33%.

`CN1CCN(CCCNc2nc3ccc(Oc4ccc(NC(=O)Nc5cc(C(F)(F)F)ccc5F)cc4)cc3[nH]2)CC1`: the inhibition was -5.93% in test [1]; -3.98% in test [2]; 1.11% in test [3]; 0.2% in test [4]; 9.72% in test [5]; 0.21% in test [6]. Besides, the inhibition in test [7] stood at 4.43%.

On to `COc1cc(Nc2ncc(-c3ccccc3)o2)cc(OC)c1OC`, for which the inhibition in test [1] is -4.59%; in test [2], -0.52%; in test [3] it was 0.55%; in test [4] it was 0.73%; in test [5] it was 8.78%; in test [6], 4.17%. Moreover, the inhibition in test [7] came to 21.3%.

Turning to `NC(=O)c1cc(-c2ccncc2)cc(-c2ccccc2)c1N`, the inhibition is -6.49% in test [1]; 2.85% in test [2]; 2.52% in test [3]; 3.59% in test [4]; 8.2% in test [5]; 4.3% in test [6]. Moreover, in test [7], the inhibition was found to be 12.3%.

Regarding `CN(C)CCOc1ccc(-c2cc(-c3ccc4c(c3)CCC4=NO)c(-c3ccncc3)o2)cc1`, the inhibition in test [1] is 39.8%; in test [2] it was -0.42%; in test [3] it was 0.12%; in test [4] it was 1.03%; in test [5] it was 3.55%; in test [6] it was 1.85%. The inhibition in test [7] worked out at 2.48%.

`O=C1Nc2ccc(I)cc2C1=Cc1cc(Br)c(O)c(Br)c1`: the inhibition in test [1] came to 11.3%; in test [2], 1.47%; in test [3], 2.1%; in test [4], 19.2%; in test [5], 71.9%; in test [6], 37.4%. Also, the inhibition in test [7] amounted to 78%.

Consider `Cc1ccc(NC(=O)c2ccoc2)cc1-c1ccc(C(=O)NCC2CC2)cc1`, for which the inhibition in test [1] was -0.41%; in test [2] it was 1.67%; in test [3], 2%; in test [4], 1.24%; in test [5], 4.06%; in test [6] it was 2.32%. Also, the inhibition in test [7] is 2.75%.

With `Cc1ccc(C(=O)NC(C)C)cc1-c1ccc(C(=O)NCC2CC2)cc1`, the inhibition was -1.23% in test [1]; -1.36% in test [2]; -0.58% in test [3]; -0.57% in test [4]; -1.69% in test [5]; 0.59% in test [6]. The inhibition in test [7] was 2.07%.

`NC(=O)c1cc(-c2ccc(F)cc2)cc(-c2ccncc2)c1N`: the inhibition in test [1] stood at 8.69%; in test [2], 2.99%; in test [3], 1.61%; in test [4], 0.64%; in test [5] it was 0.67%; in test [6] it was 0.41%. Moreover, in test [7], the inhibition turned out to be 0.77%.
